The list is not random: actives were taken first. Their share in the collection is about 4%.
DUSP3 inh – inhibitors of human VHR1 phosphatase (DUSP3); 0.52% of 290,000 active; recombinant VHR phosphatase, pNPP absorbance; P51452; inhibition, % at 13.3 µM; in the data active = inhibition above about 50%
Target sequence (P51452 whole entry, looked up): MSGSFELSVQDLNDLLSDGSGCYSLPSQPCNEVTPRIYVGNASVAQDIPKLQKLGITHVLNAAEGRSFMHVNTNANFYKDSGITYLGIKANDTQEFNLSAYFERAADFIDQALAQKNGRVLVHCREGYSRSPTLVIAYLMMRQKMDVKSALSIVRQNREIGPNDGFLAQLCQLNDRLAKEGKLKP
Anthrax LF inh2 – inhibitors of Bacillus anthracis lethal factor protease; AID 588501; multiplex microsphere protease cleavage assay, LF; 0.12% of 360,000 active; inhibition, % at 10 µM
MazF activator – increases E. coli MazEF RNase cleavage of RNA | FAM/BHQ RNA-DNA oligo cleavage fluorescence, 5 h | activation, % at 20 µM | 0.32% of 350,000 active; in the data active = activation above about 50%
Target sequence (P0AE70 whole entry, looked up): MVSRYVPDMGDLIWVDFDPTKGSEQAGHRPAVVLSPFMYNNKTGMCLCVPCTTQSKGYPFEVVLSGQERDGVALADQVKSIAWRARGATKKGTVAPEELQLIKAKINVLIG
Autofluor counter – flagged as autofluorescent in microsphere protease counterscreen; compound autofluorescence counterscreen, microsphere flow cytometry; stronger effect = higher value; fluorescence intensity (concentration not given with the values); 3.1% of 360,000 active; in the data active = fluorescence intensity above about 16000; inconclusive = no clear call, values can overlap the other calls
BoNT-F LC inh – BoNT F light chain protease inhibition. 0.22% of 360,000 active. AID 588497. Multiplex microsphere protease cleavage assay, flow cytometry. inhibition, % at 10 µM; in the data active = inhibition above about 35%, passing the limit was not always enough; inconclusive = no clear call, values can overlap the other calls
BoNT A protease – inhibitors of Botulinum neurotoxin A light chain protease; AID 588499; 0.17% of 360,000 active; multiplex microsphere protease substrate cleavage, flow cytometry; inhibition, % at 10 µM
Of the large screens only hits and unclear results are named; the others gave an inactive call. Cut-off read from the data, not from the text of the source, unless noted: active = inhibition above about 30%; inconclusive = no clear call, values can overlap the other calls; inactive = below that.

Cc1ccc(NC(=S)Nc2ccc(F)cc2)cc1C	none (no result: Anthrax LF inh2, Autofluor counter, BoNT-F LC inh, BoNT A protease)
CCOC(=O)c1cc(C(C)=O)n2ccccc12	none
COc1cccc(N=c2oc3ccccc3cc2-c2nc3ccccc3[nH]2)c1	Autofluor counter inconclusive, BoNT-F LC inh 54
O=C(O)c1ccc(CSc2nnc(-c3ccccc3)n2-c2ccccc2)cc1	none
O=C(c1cccc(S(=O)(=O)N2CCCC2)c1)N1CCN(c2ccccc2)CC1	Autofluor counter 21121
Cc1ccccc1NC(=O)c1ccc2c(c1)CCN2S(C)(=O)=O	BoNT-F LC inh inconclusive
c1ccc(-n2ncc3c(NCC4CCCO4)ncnc32)cc1 (stereo not drawn)	none
CCCN1C(=O)/C(=C\C=C2/Sc3ccccc3N2CC)SC1=S	none (no result: Anthrax LF inh2, MazF activator, Autofluor counter, BoNT-F LC inh, BoNT A protease)
NCc1cccc(-n2cccn2)c1	Autofluor counter 21167, BoNT A protease inconclusive
CCN(C(=O)Cc1c(C(=O)O)[nH]c2ccccc12)c1cc(OC)ccc1OC	Autofluor counter 20129
CCOc1cc(/C=N/NC(=O)C(=O)NCC2CCCO2)ccc1OCC(=O)N1CCOCC1 (stereo not drawn)	none
COc1cc2c3nnc(-c4ccc(F)cc4)c-3cn(Cc3cccc(F)c3)c2cc1OC	MazF activator 212
Cc1c(N)cccc1[N+](=O)[O-]	none (no result: DUSP3 inh)
CCN(CC)C(=O)[C@H]1CC(CC(=O)NCc2ccc(OC)c(OC)c2)C(=O)N2CCc3c([nH]c4ccccc34)[C@]12C (stereo partly drawn)	none (no result: DUSP3 inh)
O=C(Nc1ccc(F)c(F)c1)c1ccc2c(c1)OCO2	none
CCN(CC)S(=O)(=O)c1ccc(Cl)c(NC(=O)c2cc(Cl)ccc2Cl)c1	MazF activator 54
C=CCn1c(O)c(C(C)=NCc2cccnc2)c(=O)[nH]c1=O	Autofluor counter 17471
CC1CCCCC1NC(=O)C1CC(=O)N(Cc2ccccc2)C1 (stereo not drawn)	none
CCCSc1nnc(-c2c[nH]c3ccccc23)n1CC	none
CC(=NNC(=S)N1CC2CCC(CC2)C1)c1ccncn1	Anthrax LF inh2 57, BoNT-F LC inh 59 (no result: DUSP3 inh)
COn1c(-c2ccc(Cl)cc2)nc2ccc(Cl)cc21	Autofluor counter 23040
CCC(CC)NC(=O)c1ccc2c(c1)OCCO2	Autofluor counter 23941
c1ccc(-c2nc(-c3ccco3)cs2)nc1	Autofluor counter 22107
CCCN(CCC)S(=O)(=O)c1ccc(C(=O)Nc2nnc(-c3cc(OC)cc(OC)c3)o2)cc1	none
CCN1CCN(C(=O)c2ccccc2N(Cc2ccccc2)S(=O)(=O)c2ccc(C)cc2)CC1	Autofluor counter 21954, BoNT A protease inconclusive
COc1ccccc1N1CCN(C(=O)C(NS(=O)(=O)c2cccs2)c2ccccc2)CC1 (stereo not drawn)	Autofluor counter 16978
O=C(/C=C/c1ccccc1)Oc1ccc(C(=S)N2CCOCC2)cc1	none
COc1cccc(CNn2cnnc2)c1OCc1ccccc1F	Autofluor counter 20043, BoNT A protease inconclusive
CNc1ncc(C(=O)c2ccc(Cl)c(Cl)c2)s1	none
O=S(=O)(c1ccccc1)N1CCN(c2ccccc2)CC1	none (no result: Anthrax LF inh2, Autofluor counter, BoNT-F LC inh, BoNT A protease)
CNS(=O)(=O)c1cccc(C(=O)NCC(c2cccs2)N(C)C)c1 (stereo not drawn)	Autofluor counter 22234
O=C(c1ccc(Br)o1)N1N=C(c2ccc(Cl)cc2)CC1c1ccco1 (stereo not drawn)	none
CCC(C)NC(=O)c1c(N)n(CCCOC)c2nc3ccccc3nc12 (stereo not drawn)	Autofluor counter 17608
Clc1ccc(C2CC(c3cccs3)n3ncnc3N2)c(Cl)c1 (stereo not drawn)	none
CCc1nnc(NC(=O)CSc2nnc3ncccn23)s1	Autofluor counter 20884, BoNT A protease inconclusive
O=C(c1cc(-c2cccs2)nc2ccccc12)N1CCN(c2ccccc2)CC1	none
C[C@H](NC(=O)c1cc2cc(Cl)ccc2n1C)C(=O)N[C@@H](C(=O)O)c1ccccc1	none
CCCN1CCN(CCCNC(=O)c2cc3c(=O)[nH]c4ccc(C)cc4c3s2)CC1	none
O=S(=O)(c1ccc(F)cc1)N1CCN(c2ccccc2)CC1	Autofluor counter 20200

From PubChem BioAssay
